Laboratory results taken from ChEMBL document CHEMBL4513216, “Probing the Open Global Health Chemical Diversity Library for Multistage-Active Starting Points for Next-Generation Antimalarials” (ACS Infect Dis, 2020).
About 2,100 (3.2%) of roughly 65,000 compounds showed an effect of 50% or more. The median lay at about -52%. The sample holds strong results, similar compounds and a random draw of the others, so the mix is not that of the screen.

Each compound was assayed on Plasmodium falciparum (assay: Screen against P. falciparum Asexual Blood Stage (ABS), at 5uM). Conditions: tested at 5 uM.
Assay type: functional, Dd2

SMILES	INHIBITION
CC(C)NC(=O)C1CCC2(CCNCC2)C1 (stereo not drawn)	-81.9%
FC(F)(F)c1ccc2nc([C@H]3CCN(C4CCCCC4)C3)[nH]c2c1	83.6%
FC(F)CNc1cnc(C2CCNCC2)cn1	-139%
O=C1O[C@@H]2CN(Cc3ccsc3)C[C@@H]2N1Cc1ccccn1	-67.9%
Fc1ccc2[nH]c3c(c2c1)CCN1C(c2ccncc2)N2CCC31CC2 (stereo not drawn)	89.6%
O=C(NCC(F)(F)F)C1=NOC2(CCCNC2)C1 (stereo not drawn)	-61.4%
CN1Cc2ccccc2NC(=O)C12CCNC2 (stereo not drawn)	-33.4%
CN(C)[C@@H]1CN(C(=O)COc2cccc(F)c2)C[C@H]1O	-21.2%
COCCn1cc(NC(=O)NC(C)Cc2c(F)cccc2F)cn1 (stereo not drawn)	-151%
Cc1cccc(CN2C[C@H]3CCC[C@@]3(COCc3csc(C)n3)C2)n1	82%
CN1CCOC(CN(C(=O)CN2CCCC2=O)c2nccs2)C1 (stereo not drawn)	-55.7%
CC(C)N1CCC(N(C)c2ccnc(N(C)C)n2)CC1	39.1%
COc1cccc([C@@H]2CCN(Cc3cccc(C)n3)C[C@H]2O)c1	-29.5%
COCCN1CCO[C@H]2[C@H](OCc3cccc(C)n3)CC[C@@H]21	-74.3%
COc1ccc2c(c1)c(C(=O)Nc1n[nH]c(C(C)C)n1)cn2C(C)C	22.8%
COc1ccc(Cl)cc1CNCCCn1ccnc1	82.3%
CCN(CC)C(=O)C1CCC2(CCNCC2)O1 (stereo not drawn)	-55.8%
CCc1cc(CN(Cc2cccnc2)C2CN3CCC2CC3)on1 (stereo not drawn)	3.06%
Cc1nn(C)c(Oc2ccc(Cl)cc2)c1CN1CCC(CN)C1 (stereo not drawn)	92.8%
NC(=O)C1CN(C(=O)Nc2cc(Cl)cc(Cl)c2)CCO1 (stereo not drawn)	84.9%
CN(CC1Cc2ccccc2CN1C)C(=O)Cc1cccs1 (stereo not drawn)	-12.1%
O=C(NCc1ccccc1)N1C[C@H]2CCN[C@H]2C1	-86.8%
O=C1NC[C@H]2CN(Cc3ccnc4ccccc34)CCN12	-11.8%
CCCc1nnc2sc(C3CCN(CC)CC3)nn12	-55.6%
Cc1ccccc1CC(C)NCc1c(C)nn(C)c1N1CCOCC1 (stereo not drawn)	65.8%
Cn1ncc2c1NC(=O)CSC2c1ccc2c(c1)OCO2 (stereo not drawn)	-86%
CNC(=O)[C@@]12CCO[C@@H]1CCN(Cc1c(C)noc1C)C2	-74.2%
C[C@@H]1C[C@@H]2CCN(Cc3nccs3)C[C@H]2O1	-26.9%
